High-throughput results: PubChem, National Center for Advancing Translational Sciences (NCATS)
Compounds with a hit are over-represented: about 2.5% of the library has one in this group of screens.
pAkt inh – Akt phosphorylation inhibition; Neuro2A IGF-stimulated pAkt S473 HTRF, 20 min; hits give low values; activity change, % for hits at 50 µM; hit rate 0.32% among 360,000; in the data active means activity change below about -80%; inconclusive means mostly about -51% to -80%; further: on the % scale 0 is the no-effect control and ±100 the full control effect
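Single-point screen (50 µM final compound) in Neuro2A cells stimulated 20 min with 6 nM IGF at 37 deg C. After lysis, Ser473-phosphorylated Akt read by HTRF (ex 330 nm, em 615/665 nm) as the 665/615 ratio.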
aSyn rescue – inhibitors of alpha-synuclein toxicity in yeast; Potency, µM (series often up to 46.1 µM), for the others: at the highest dose growth rescue (activation), actives largely listed as activators; Yeast expressing alpha-synuclein, growth rescue, BacTiter-Glo, 24 h; hit rate 0.14% among 370,000; AID 652106; further: potency means the concentration at half of the fitted maximal effect; % of control where 0% means no effect; nearly all actives have a fitted effect of over 65% in size
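Galactose-induced alpha-syn yeast (OD600=0.02, raffinose-pregrown) + pinned cpd, 24 hr, 30 deg C; growth by BacTiter-Glo luminescence. Growth restoration scores as activation.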
CCT modulator – modulators of cytosolic chaperonin (CCT/TRiC) activity; purified chaperonin ATPase assay, HTRF ADP detection, 30 min; hit rate 0.3% among 360,000; activity change, % (test concentration not listed), hits read low; in the data active means activity change below about -30%; further: on the % scale 0 is the no-effect control and ±100 the full control effect
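ATPase activity: ADP formed was measured by HTRF Transcreener (665/615 nm ratio) after 30 min at 37 deg C with 10 uM ATP. Compounds screened at one 76 uM concentration against 40 or 20 nM TRiC in Tris pH 7.4/KCl/MgCl2/DTT buffer.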
TDP-43 yeast inh – inhibitors of TDP-43 toxicity in yeast; TDP-43 expressing yeast growth rescue, BacTiter-Glo, 24 h; Potency, µM (top dose mostly 46.1 µM), for inactives: top-dose growth rescue (activation), usual class: activators; hit rate 1.8% among 410,000; AID 652104; further: potency means the concentration at half of the fitted maximal effect; % of control where 0% means no effect; nearly all actives have a fitted effect of over 50% in size
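In this qHTS, compounds that restore growth of yeast expressing TDP-43 appear as activators. Cells (OD600=0.02, galactose medium, raffinose-pregrown) are incubated with compound 24 hr at 30 deg C and growth is quantified by BacTiter-Glo.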
Apoferritin bind – binds horse apoferritin like a general anesthetic; P02791; apoferritin/1-aminoanthracene competitive binding, fluorescence; Potency, µM (doses to about 77.5 µM), for the others: top-dose activity change, negative = displacement, actives largely listed as inhibitors; hit rate 0.074% among 350,000; AID 485281; further: potency means the concentration at half of the fitted maximal effect; on the % scale 0 is the no-effect control and ±100 the full control effect; nearly all actives have a fitted effect of over 20% in size
Target sequence (P02791 2-175 limits assumed): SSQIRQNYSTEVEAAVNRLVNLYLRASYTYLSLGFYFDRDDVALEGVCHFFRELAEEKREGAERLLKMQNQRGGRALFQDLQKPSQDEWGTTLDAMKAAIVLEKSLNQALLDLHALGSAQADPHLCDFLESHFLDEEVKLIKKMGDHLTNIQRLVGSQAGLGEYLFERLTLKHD
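Apoferritin-based anesthetic binding model; compound displacement of fluorescent 1-AMA measured as endpoint fluorescence after 10 minutes at room temperature, scaled to free-ligand and complex controls.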
Mito fusion act – mitochondrial division inhibition or fusion activation | S. cerevisiae fusion-defective mutant growth rescue, CellTiterGlo 48 h | Potency, µM (series often up to 46.1 µM), inactives show at the top dose growth rescue (activation), most hits filed as activators | hit rate 0.23% among 320,000 | AID 485298; further: potency means the concentration at half of the fitted maximal effect; % of control where 0% means no effect; nearly all actives have a fitted effect of over 45% in size
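Temperature-sensitive fusion-defective S. cerevisiae (e.g. fzo1-1, mgm1-5) were grown with compound in YPEG medium (3% ethanol, 3% glycerol) for 48 hours at 37C. Growth rescue was measured as viability by CellTiterGlo luminescence after 10 minutes at ambient.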
* = called active by the depositor; i = inactive; ? = inconclusive; / = no result shown; [ ] = another dose, or the depositor's remark. Unless noted, the call rests on the fitted dose curve; in most records, active means well fitted curve in the direction sought with a large enough effect; inconclusive means small, poorly fitted or top-dose-only effect, or another doubt; inactive means no such curve, though single readings can be large; an effect the other way counts as inactive or inconclusive.

SMILES	pAkt inh	aSyn rescue	CCT modulator	TDP-43 yeast inh	Apoferritin bind	Mito fusion act
Clc1ccc(/C=C/c2ccncc2)cc1Cl	/	6%	/	/	/	/
CCOC(=O)CNC(=O)CSc1nc(-c2ccc(OC)cc2)ns1	i	17%	-8	25µM*	-12%	3%
CCOC(=O)C1(C/C(C)=N/NC(N)=O)CC(C)OC1=O (centres undefined)	i	1%	-1	-4%	-7%	-7%
CC(=O)c1ccc(C(=O)N(CCCN(C)C)c2nc3c(C)c(C)ccc3s2)cc1	/	/	/	-10%	?	/
OC1Cc2ccccc2C1Nc1cccc(C(F)(F)F)c1 (centres undefined)	i	?	0	13µM*	/	/
CCCN1C(=O)c2ccccc2NC1c1ccc(OC)c(COc2cccc(OC)c2)c1 (centres undefined)	/	2%	/	/	/	/
O=C1C=C(c2cnc3ccccc3c2)C[C@@H](c2ccc3c(c2)OCO3)C1	i	6%	2	16µM*	/	?
Cc1c(Cl)cccc1-n1ncc(C(=O)NCc2cccs2)c1C1CCN(C(=O)OC(C)(C)C)CC1	/	/	/	32µM*	-14%	/
CCCNC(=O)OC[C@@H]1O[C@H](CCO/N=C(\C)CCN2CCc3nc(CC)c(CC)cc3C2)C=C[C@@H]1Oc1ccc(OC)cc1	/	/	/	/	-15%[15.3 µM]	/
O=C(CSC1=NNC(c2ccccn2)S1)Nc1cccc(Cl)c1 (centres undefined)	i	8.9µM*	-2	?	-14%	0%
CN(C)c1ccc(/C=C\C=C/c2ccnc3ccccc23)cc1	/	-66%	/	/	/	/
O=S(=O)(c1ccccc1)n1ccc2ccccc21	i	1%	-2	?	?	3%
CN=C(NC#N)SCC(=O)c1ccc(Cl)cc1Cl	i	-1%	-38*	-8%	-18%	-1%
CN(C)c1ccc(C=Nc2cnc3ccccc3c2)cc1	/	-2%	/	/	/	/
CCOC(=O)N/N=C/c1cn(CCCOc2ccc(C)cc2)c2ccccc12	i	-4%	1	?	-3%	?
Cc1ccc(CN2CC(C(=O)N3CCN(c4ccccc4Cl)CC3)CC2=O)cc1 (centres undefined)	i	0%[1.84 µM]	0	35µM*	/	-6%
C/C(=N/NS(=O)(=O)c1ccc(Cl)cc1)c1cccc(NC(=O)c2ccc(Cl)cc2Cl)c1	i	6%	2	13µM*	-23%	15%
Cc1nc(SCC(=O)NC(C)c2ccccc2)c2oc3ccccc3c2n1 (centres undefined)	i	-2%	0	14%	-5%	9%
COc1ccc(-c2nc(NC(=O)Cn3ccc(C(F)(F)F)n3)sc2C)cc1	i	-6%	-4	35µM*	?	-5%
COc1ccc(CNC(=O)C2=C(C)C(=O)OC23CCC(C)CC3)cc1 (centres undefined)	i	8%	0	16µM*	-20%	-2%
CC(C)CC(=O)Nc1ccc(Nc2ccccc2)cc1	i	-15%	1	-22%	?	1%
N#Cc1c(-c2ccc(Br)cc2)nc2n(c1=O)CCCS2	i	0%	0	?	-24%	16%
FC(F)(F)c1cccc(N2CCN(c3nc4ccccc4n4cnnc34)CC2)c1	/	/	/	22µM*	-14%	/
Cc1ccc(Cl)cc1-n1ncc2c(NC3CCCCC3)ncnc21	/	/	/	13µM*	-11%	/
O=C(OCC(=O)N1CCCC1=O)c1nc(Cl)c(Cl)c(Cl)c1Cl	i	4%	-2	25µM*	-24%	-4%
SMILES	pAkt inh	aSyn rescue	CCT modulator	TDP-43 yeast inh	Apoferritin bind	Mito fusion act
O=C(NN1CCOCC1)c1ccc(Cl)c([N+](=O)[O-])c1	i	-1%	-4	-10%	-3%	0%
CCOc1ccc(OCC(=O)NCCS(=O)(=O)N2CCN(c3ccccc3F)CC2)cc1	/	/	/	27%	-8%	/
COc1cccc(-c2nc(N3CCCCC3C)c3ccccc3n2)c1O (centres undefined)	i	5%	-1	?	?	13µM*
O=C(CCS(=O)(=O)c1nc(-c2ccc3c(c2)OCO3)cc(C(F)(F)F)n1)Nc1ccccc1F	/	/	/	22µM*	3%	/
O=C(COc1ccc(Cl)cc1)Nc1ccc2[nH]ncc2c1	i	-4%	3	2.8µM*	-11%	2%
COc1cccc(C2=C(C(C)=O)Sc3nncn3N2C(C)=O)c1	/	/	/	35µM*	6%	/
O=C(Nc1ccc(Br)cc1Cl)c1cnn2c1NC(=C1CC1)C=C2C(F)F	/	-6%	/	/	/	/
C=CCc1ccc(O)c(OC)c1	/	/	/	/	0%	/
O=C(COC(=O)CNC(=O)C1CCCCC1)NC1CCCC1	/	-2%	/	/	/	/
N#Cc1ncc(-c2ccc3c(c2)OCCOCCOCCOCCOCCO3)nc1C#N	i	4%	-1	12%	-15%	20µM*
Oc1ccc(Nc2ccc3ccccc3c2)cc1	i	-22%	0	22µM*	/	/
CCc1ccc2occ(CC(=O)Nc3ccc(OC)c(Cl)c3)c2c1	/	?	/	16µM*	-11%	/
CC1CCC2C(=O)OC(CN3C(=O)c4ccccc4C3=O)CN2C1c1ccc(Br)cc1 (centres undefined)	/	/	/	/	-5%[15.3 µM]	/
O=C(Nc1ccc(Nc2ccccc2)cc1)c1c(F)c(F)c(F)c(F)c1F	i	-10%	2	25%	?	1%
O=C(Nc1cnn(Cc2ccccc2)c1)NC12CC3CC(CC(C3)C1)C2	i	14%	0	-1%	16µM*	1%
Cc1cc(C)c2[nH]c(O)c(N=NC(=S)NCC3CCCO3)c2c1 (centres undefined)	i	-2%	0	9%	1%	-1%
C=CCOC(=O)CCCC(=O)NC1CCCCC1	-128%*	-7%	2	-10%	0%	-9%
CCn1c(SCC(=O)NCc2ccc(C)cc2)nnc1-c1ccncc1	i	1%	-1	-10%	-17%	-4%
Cc1ccc(COC[C@H](CC(C)C)N2CCN(C(=O)c3cccc(C(F)(F)F)c3)CCC2=O)cc1	i	12%	1	16µM*	/	/
C=C1C(c2ccc(C)cc2)=CCc2cc(C)cc(C)c21	/	/	/	/	-7%	/
Clc1ncc(C#Cc2ccccc2)c2ncncc12	/	-73%	/	/	/	/
Cc1cc(/C=N/NC(N)=S)c(C)n1-c1ccc(Cl)c(Cl)c1	i	11%	0	18µM*	1%	3%
COc1ccc(-c2cc3c(c4c2ccn4C)C2CCC3C2)cc1 (centres undefined)	i	-7%	0	35µM*	/	/
